Assay [1] in a line: NCI Yeast Anticancer Drug Screen. Data for the rad50 strain (AID 155).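 Also: 0% = growth of vehicle-only cultures of the same strain.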 The conditions noted are these: S. cerevisiae rad50 strain growth inhibition; at 50.0 µM; stronger effect = higher value. The procedure, abridged: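 Readout: growth inhibition relative to vehicle-treated cultures. Compound exposure was carried out in a genetically defined yeast strain deficient in DNA damage repair.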

Assay [2] is described as follows: NCI Yeast Anticancer Drug Screen. Data for the mec2-1 strain (AID 157). The conditions noted are these: S. cerevisiae mec2-1 strain, at 50.0 µM, stronger effect = higher value. In outline:
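Each compound was tested on mec2-1 yeast, a strain altered in DNA damage repair or cell cycle control. Growth inhibition is reported relative to vehicle.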

Assay [3] is described as follows: NCI Yeast Anticancer Drug Screen. Data for the sgs1 mgt1 strain (AID 161).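 Also: 0% = growth of cultures given vehicle only.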 The conditions noted are these: S. cerevisiae sgs1 mgt1 strain, at 50.0 µM, stronger effect = higher value. In outline: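 Inhibition of yeast growth, normalised to vehicle-treated controls, is reported for a strain bearing genetic alterations in DNA damage repair.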
A short description of assay [4]: NCI Yeast Anticancer Drug Screen. Data for the cln2 rad14 strain (AID 165).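 Also: 0% = growth equal to vehicle treated cultures.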 As to conditions: S. cerevisiae cln2 rad14 strain, at 50.0 µM, stronger effect = higher value. In outline:
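Test compounds were added to cln2 rad14 yeast cultures; inhibition of growth was then determined by comparison with vehicle treatment.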

Assay [5] is described as follows: NCI Yeast Anticancer Drug Screen. Data for the bub3 strain (AID 167). The conditions noted are these: S. cerevisiae bub3 mutant strain, at 50.0 µM, stronger effect = higher value. The procedure, abridged:
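Readout: yeast growth inhibition, expressed relative to vehicle-only wells. The test organism is a mutant strain from a panel with lesions in DNA repair or checkpoint genes.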

Assay [6] in a line: NCI Yeast Anticancer Drug Screen. Data for the mlh1 rad18 strain (AID 175). The conditions noted are these: S. cerevisiae mlh1 rad18 strain growth inhibition; at 50.0 µM; stronger effect = higher value. In outline: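 Inhibition values reflect reduced growth of mutant yeast versus vehicle-treated controls following compound exposure; the mutations affect DNA damage repair.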

SMILES strings stand for the structures. The panel holds about 79,000 compounds, 15% with a hit somewhere; the sample as a whole holds those more often. A number with no mark means an inactive call. Calls of active or inactive are those of the source. Rule as the data show it: active = growth inhibition above about 70%; inactive = the rest.

Consider `Cc1cccnc1N`, for which the growth inhibition in assay [1] was -9.4%; in assay [2] it was -31.6%; in assay [3], 5.3%; in assay [4], -11.6%; in assay [5], -1.15%; in assay [6] it was 14.7%.

Consider `COc1ccc2c(c1)C1(C)CCC(=O)C(C)=C1CC2` (stereo unspecified), for which the growth inhibition in assay [1] was 17.9%; in assay [2], -3.95%; in assay [3], 22.9%; in assay [4], 7.75%; in assay [5], 14.8%; in assay [6], 14.4%.

In the case of `COn1nnc2ccccc21`, the growth inhibition is -21% in assay [1]; -13.8% in assay [2]; -19.9% in assay [3]; 5.15% in assay [4]; 7.9% in assay [5]; -18.1% in assay [6].

Turning to `Cn1ccc2c3ccn(C)c3ccc21`, the growth inhibition in assay [1] was -15.8%; in assay [2], 9.4%; in assay [3], -5.25%; in assay [4], 56.7%; in assay [5] it was -19.9%; in assay [6] it was 23.1%.

As for `CN(C=O)c1c(F)cc(C(=O)O)cc1F`, the growth inhibition was 3.05% in assay [1]; 4.1% in assay [2]; -3.3% in assay [3]; 4.1% in assay [4]; -6.65% in assay [5]; 8.15% in assay [6].

With `CCN(CC)CC(C)=O`, the growth inhibition in assay [1] is -31%; in assay [2], -58.3%; in assay [3], -82.5%; in assay [4] it was 14.8%; in assay [5] it was -11.9%; in assay [6] it was -6.1%.

Take `C#CCN(N=O)C(=O)NC(CCCCNC(=O)OCc1ccccc1)C(=O)OCc1ccccc1` (stereo unspecified): the growth inhibition in assay [1] was -8.65%; in assay [2] it was -25.4%; in assay [3], -7.75%; in assay [4], -2.35%; in assay [5], 14.2%; in assay [6] it was 0.6%.

Turning to `O=[N+]([O-])c1ccc(S(=O)(=O)/N=C/c2ccccc2)cc1`, the growth inhibition in assay [1] is 2.2%; in assay [2], 9.25%; in assay [3], 8.75%; in assay [4], 14.7%; in assay [5] it was 14.4%; in assay [6], 12.3%.

Take `CNc1ncnc2nc[nH]c12`: the growth inhibition was 16.2% in assay [1]; -6.85% in assay [2]; 2.9% in assay [3]; -3.15% in assay [4]; -8.5% in assay [5]; 14.9% in assay [6].

Consider `Cc1ccc(NC(=O)C(C)S)cc1` (stereo unspecified), for which the growth inhibition in assay [1] is 24.6%; in assay [2], 11.6%; in assay [3] it was 29.1%; in assay [4] it was 38.6%; in assay [5] it was 25.7%; in assay [6], 32.4%.

With `COc1ccc(C(=O)Sc2c(-c3ccccc3)c(=O)n(-c3ccccc3)c(=S)n2-c2ccccc2)cc1`, the growth inhibition in assay [1] is 0.75%; in assay [2], -4.9%; in assay [3], 2.45%; in assay [4], 1.7%; in assay [5], 0.6%; in assay [6] it was 10.1%.

Regarding `O=C(/C=C(\O)c1ccc(Cl)cc1)C(=O)NN=C(c1ccccc1)c1ccccc1`, the growth inhibition in assay [1] is 39%; in assay [2], 33.7%; in assay [3] it was 3.1%; in assay [4] it was 7.2%; in assay [5] it was 14.5%; in assay [6], 8.6%.

For the compound `OC(c1ccccc1)C(Cc1ccccc1)N1CCCCC1` (stereo unspecified), the growth inhibition in assay [1] is 2.4%; in assay [2], 1.3%; in assay [3] it was 23.2%; in assay [4], -4.45%; in assay [5], 7.7%; in assay [6], 5.35%.

On to `Nc1ncnc(N)c1NC(=O)c1cccc(C(=O)c2ccccc2)c1`, for which the growth inhibition is 2.85% in assay [1]; 16.1% in assay [2]; -10.7% in assay [3]; -3.5% in assay [4]; 0.85% in assay [5]; 0.85% in assay [6].

As to `CCOC(=O)C(CCC(c1ccc(OC)cc1)c1ccc(OC)cc1)C(=O)OCC`, the growth inhibition in assay [1] is 29.7%; in assay [2], -8.15%; in assay [3], 10.2%; in assay [4], 2.05%; in assay [5], 27.6%; in assay [6], -18.2%.

As to `Cc1ccc(S(=O)[O-])cc1.Cc1ccc(S(=O)[O-])cc1.[Zn+2]`, the growth inhibition in assay [1] was 26.9%; in assay [2], 1.05%; in assay [3] it was 16%; in assay [4] it was 14.8%; in assay [5], -1.95%; in assay [6] it was 0.4%.

As to `N#C/C(=C\N1CC(=O)NC1=S)C(=O)c1ccc2ccccc2c1`, the growth inhibition is -20.4% in assay [1]; 15.6% in assay [2]; -26.2% in assay [3]; 13.5% in assay [4]; 3.25% in assay [5]; -17.4% in assay [6].

`C=CC[N+](CCO)(CCO)CCCCCCCCCCCCCCCCCC`: the growth inhibition in assay [1] is 98.4% (active); in assay [2] it was 99% (active); in assay [3], 99.2% (active); in assay [4], 96.1% (active); in assay [5], 98.5% (active); in assay [6], 97.8% (active).

Regarding `O=[N+]([O-])c1ccc(CCO)cc1`, the growth inhibition in assay [1] was -4.15%; in assay [2], -26.1%; in assay [3], -6.85%; in assay [4], -15.4%; in assay [5] it was -10.5%; in assay [6] it was -4.6%.

On to `CCCCc1ccc(NC(=O)c2cccnc2)cc1`, for which the growth inhibition in assay [1] is 3%; in assay [2], 14.4%; in assay [3] it was 36.5%; in assay [4] it was 15.2%; in assay [5], -3.4%; in assay [6] it was 27.6%.

`O=C(N/N=C\c1cc(=O)[nH]c(=O)[nH]1)c1ccccc1`: the growth inhibition in assay [1] is -18.1%; in assay [2], -2.95%; in assay [3], -11.5%; in assay [4] it was -6.75%; in assay [5] it was -14.2%; in assay [6], 2.9%.

Source of the values: PubChem BioAssay (NCI).
